Key:
[1] = biological target: Dolichyl-diphosphooligosaccharide--protein glycosyltransferase subunit STT3B (UniProt Q8TCJ2); assay: cross-linking mass spectrometry
[2] = biological target: Dolichyl-diphosphooligosaccharide--protein glycosyltransferase subunit 2 (UniProt P04844); assay: co-fractionation; co-fractionation; cross-linking mass spectrometry
[3] = biological target: Large ribosomal subunit protein bL12m (UniProt P52815); assay: cross-linking mass spectrometry
[4] = biological target: 3-hydroxyacyl-CoA dehydrogenase type-2 (UniProt Q99714); assay: cross-link between two proteins; cross-linking mass spectrometry
[5] = biological target: Complement component 1 Q subcomponent-binding protein, mitochondrial (UniProt Q07021); assay: as above
[6] = biological target: Methylcrotonoyl-CoA carboxylase beta chain, mitochondrial (UniProt Q9HCC0); assay: as above
[7] = biological target: Mitochondrial 10-formyltetrahydrofolate dehydrogenase (UniProt Q3SY69); assay: as above
[8] = biological target: Polyribonucleotide nucleotidyltransferase 1, mitochondrial (UniProt Q8TCS8); assay: as above
[9] = biological target: Pyrroline-5-carboxylate reductase 2 (UniProt Q96C36); assay: as above
[10] = biological target: Spectrin alpha chain, non-erythrocytic 1 (UniProt Q13813); assay: as above
[11] = biological target: Myeloid-derived growth factor (UniProt Q969H8); assay: cross-linking mass spectrometry
[12] = biological target: Peptidyl-prolyl cis-trans isomerase B (UniProt P23284); assay: cross-link between two proteins; cross-linking mass spectrometry
[13] = biological target: Neutral alpha-glucosidase AB (UniProt Q14697); assay: cross-link between two proteins; co-fractionation; cross-linking mass spectrometry
[14] = biological target: AP-1 complex subunit mu-1 (UniProt Q9BXS5); assay: co-fractionation; cross-linking mass spectrometry
14-3-3 protein epsilon = 14-3-3 protein epsilon (UniProt P62258); assay: cross-link between two proteins; cross-linking mass spectrometry
14-3-3 protein gamma = 14-3-3 protein gamma (UniProt P61981); assay: as above
14-3-3 protein eta = 14-3-3 protein eta (UniProt P68510); assay: as above
14-3-3 protein theta = 14-3-3 protein theta (UniProt P68254); assay: as above
[15] = biological target: ATP synthase F(0) complex subunit e, mitochondrial (UniProt P56385); assay: as above
[16] = biological target: ATP synthase peripheral stalk subunit b, mitochondrial (UniProt P24539); assay: co-fractionation; co-fractionation; cross-linking mass spectrometry
[17] = biological target: Cytochrome c oxidase subunit 4 isoform 1, mitochondrial (UniProt P13073); assay: cross-link between two proteins; affinity purification or IP with mass spectrometry; cross-linking mass spectrometry
[18] = biological target: ATP synthase F(1) complex subunit alpha, mitochondrial (UniProt P25705); assay: cross-link between two proteins; cross-linking mass spectrometry
[19] = biological target: ATP synthase F(1) complex subunit epsilon, mitochondrial (UniProt P56381); assay: as above
[20] = biological target: ATPase inhibitor, mitochondrial (UniProt Q9UII2); assay: as above
Frataxin, mitochondrial = Frataxin, mitochondrial (UniProt Q16595); assay: as above
[21] = biological target: Trifunctional enzyme subunit beta, mitochondrial (UniProt P55084); assay: as above
[22] = biological target: ATP synthase peripheral stalk subunit OSCP, mitochondrial (UniProt P48047); assay: as above
[23] = biological target: NAD kinase 2, mitochondrial (UniProt Q4G0N4); assay: co-fractionation; co-fractionation; cross-linking mass spectrometry
[24] = biological target: Aldehyde dehydrogenase, mitochondrial (UniProt P05091); assay: cross-link between two proteins; cross-linking mass spectrometry
[25] = biological target: NADH-ubiquinone oxidoreductase 75 kDa subunit, mitochondrial (UniProt P28331); assay: as above
[26] = biological target: Cytochrome b-c1 complex subunit 7 (UniProt P14927); assay: as above
[27] = biological target: Cytochrome b-c1 complex subunit Rieske, mitochondrial (UniProt P47985); assay: co-fractionation; co-fractionation; cross-linking mass spectrometry
[28] = biological target: Cytochrome c oxidase subunit 6C (UniProt P09669); assay: cross-link between two proteins; cross-linking mass spectrometry
[29] = biological target: Solute carrier family 25 member 3 (UniProt Q00325); assay: co-fractionation; co-fractionation; cross-linking mass spectrometry
[30] = biological target: MICOS complex subunit MIC60 (UniProt Q16891); assay: cross-link between two proteins; cross-linking mass spectrometry
[31] = biological target: Cytochrome b-c1 complex subunit 1, mitochondrial (UniProt P31930); assay: co-fractionation; co-fractionation; cross-linking mass spectrometry
[32] = biological target: Cytochrome b-c1 complex subunit 2, mitochondrial (UniProt P22695); assay: as above
[33] = biological target: Electron transfer flavoprotein subunit beta (UniProt P38117); assay: as above
[34] = biological target: Propionyl-CoA carboxylase beta chain, mitochondrial (UniProt P05166); assay: as above
[35] = biological target: AP-1 complex subunit beta-1 (UniProt Q10567); assay: cross-link between two proteins; co-fractionation; cross-linking mass spectrometry
[36] = biological target: AP-2 complex subunit beta (UniProt P63010); assay: as above
[37] = biological target: BLOC-1-related complex subunit 7 (UniProt Q96B45); assay: as above
[38] = biological target: Pyruvate dehydrogenase E1 component subunit beta, mitochondrial (UniProt P11177); assay: as above
[39] = biological target: Ras-related protein Rab-11B (UniProt Q15907); assay: as above
[40] = biological target: Ras-related protein Rab-1B (UniProt Q9H0U4); assay: as above
[41] = biological target: ATPase family AAA domain-containing protein 3A (UniProt Q9NVI7); assay: cross-link between two proteins; affinity purification or IP with mass spectrometry; cross-linking mass spectrometry
[42] = biological target: Cytochrome c oxidase assembly factor 4 homolog, mitochondrial (UniProt Q9NYJ1); assay: as above
[43] = biological target: MICOS complex subunit MIC19 (UniProt Q9NX63); assay: as above
[44] = biological target: MICOS complex subunit MIC25 (UniProt Q9BRQ6); assay: as above
[45] = biological target: Serine/threonine-protein phosphatase PGAM5, mitochondrial (UniProt Q96HS1); assay: as above
[46] = biological target: TIM double twin CX3C motif protein (UniProt Q96C01); assay: as above
[47] = biological target: Endoplasmic reticulum membrane protein complex subunit 7 (UniProt Q9NPA0); assay: as above
[48] = biological target: Thioredoxin-related transmembrane protein 1 (UniProt Q9H3N1); assay: as above
[49] = biological target: Endoplasmic reticulum resident protein 29 (UniProt P30040); assay: as above
[50] = biological target: Leucine-rich repeat-containing protein 59 (UniProt Q96AG4); assay: as above
[51] = biological target: Transmembrane emp24 domain-containing protein 9 (UniProt Q9BVK6); assay: as above
[52] = biological target: Large ribosomal subunit protein bL12m (UniProt P52815); assay: as above
[53] = biological target: Mitochondrial import inner membrane translocase subunit Tim29 (UniProt Q9BSF4); assay: as above
Syntaxin-8 = Syntaxin-8 (UniProt Q9UNK0); assay: as above
[54] = biological target: Elongation factor Tu, mitochondrial (UniProt P49411); assay: cross-linking mass spectrometry
[55] = biological target: Large ribosomal subunit protein mL45 (UniProt Q9BRJ2); assay: cross-linking mass spectrometry
[56] = biological target: Leucine-rich PPR motif-containing protein, mitochondrial (UniProt P42704); assay: cross-linking mass spectrometry
[57] = biological target: Acyl-coenzyme A thioesterase 9, mitochondrial (UniProt Q9Y305); assay: cross-link between two proteins; cross-linking mass spectrometry
[58] = biological target: Alpha-aminoadipic semialdehyde dehydrogenase (UniProt P49419); assay: as above
[59] = biological target: Aspartate--tRNA ligase, mitochondrial (UniProt Q6PI48); assay: as above
[60] = biological target: Delta(3,5)-Delta(2,4)-dienoyl-CoA isomerase, mitochondrial (UniProt Q13011); assay: as above
[61] = biological target: Elongation factor G, mitochondrial (UniProt Q96RP9); assay: as above
[62] = biological target: Heat shock protein 75 kDa, mitochondrial (UniProt Q12931); assay: as above
[63] = biological target: Hydroxyacyl-coenzyme A dehydrogenase, mitochondrial (UniProt Q16836); assay: as above
[64] = biological target: Isocitrate dehydrogenase [NAD] subunit alpha, mitochondrial (UniProt P50213); assay: as above
[65] = biological target: NADH dehydrogenase [ubiquinone] 1 alpha subcomplex subunit 5 (UniProt Q16718); assay: as above
[66] = biological target: Presequence protease, mitochondrial (UniProt Q5JRX3); assay: as above
[67] = biological target: Solute carrier family 25 member 3 (UniProt Q00325); assay: as above
[68] = biological target: Stomatin-like protein 2, mitochondrial (UniProt Q9UJZ1); assay: as above
[69] = biological target: Succinate-semialdehyde dehydrogenase, mitochondrial (UniProt P51649); assay: as above
[70] = biological target: Transcription factor A, mitochondrial (UniProt Q00059); assay: as above
[71] = biological target: Tyrosine--tRNA ligase, mitochondrial (UniProt Q9Y2Z4); assay: as above
Zeta-crystallin = Zeta-crystallin (UniProt Q08257); assay: as above

Polyribonucleotide nucleotidyltransferase 1, mitochondrial, sequence (Q8TCS8 whole entry): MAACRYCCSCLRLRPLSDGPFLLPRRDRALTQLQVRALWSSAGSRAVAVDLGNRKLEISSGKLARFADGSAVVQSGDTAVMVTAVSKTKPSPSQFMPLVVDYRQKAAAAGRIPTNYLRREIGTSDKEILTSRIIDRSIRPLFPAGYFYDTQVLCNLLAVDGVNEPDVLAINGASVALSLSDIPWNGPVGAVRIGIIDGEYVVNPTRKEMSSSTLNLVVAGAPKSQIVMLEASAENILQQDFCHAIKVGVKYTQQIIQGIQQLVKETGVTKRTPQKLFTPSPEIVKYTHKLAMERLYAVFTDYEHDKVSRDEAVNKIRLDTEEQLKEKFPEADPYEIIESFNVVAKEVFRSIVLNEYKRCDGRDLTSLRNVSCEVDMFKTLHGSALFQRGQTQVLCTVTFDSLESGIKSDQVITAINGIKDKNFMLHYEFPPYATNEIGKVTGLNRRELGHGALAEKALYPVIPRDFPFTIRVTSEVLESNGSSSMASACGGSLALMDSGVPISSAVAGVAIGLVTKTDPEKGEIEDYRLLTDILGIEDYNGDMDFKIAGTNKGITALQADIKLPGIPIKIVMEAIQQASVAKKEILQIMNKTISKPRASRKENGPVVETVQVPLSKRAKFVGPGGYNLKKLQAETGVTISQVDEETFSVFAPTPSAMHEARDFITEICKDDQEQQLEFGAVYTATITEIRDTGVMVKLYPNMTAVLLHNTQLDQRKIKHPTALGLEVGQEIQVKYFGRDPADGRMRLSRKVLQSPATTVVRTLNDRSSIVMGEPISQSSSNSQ
Complement component 1 Q subcomponent-binding protein, mitochondrial, sequence (Q07021 whole entry): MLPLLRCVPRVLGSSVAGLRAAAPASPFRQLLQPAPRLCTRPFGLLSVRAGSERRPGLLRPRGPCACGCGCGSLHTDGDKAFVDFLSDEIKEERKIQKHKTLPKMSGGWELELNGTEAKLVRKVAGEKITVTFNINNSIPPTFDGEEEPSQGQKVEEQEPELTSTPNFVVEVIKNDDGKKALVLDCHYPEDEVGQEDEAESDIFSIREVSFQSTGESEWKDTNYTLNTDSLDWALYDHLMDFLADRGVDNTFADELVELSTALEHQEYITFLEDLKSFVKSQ
Solute carrier family 25 member 3, sequence (Q00325 whole entry): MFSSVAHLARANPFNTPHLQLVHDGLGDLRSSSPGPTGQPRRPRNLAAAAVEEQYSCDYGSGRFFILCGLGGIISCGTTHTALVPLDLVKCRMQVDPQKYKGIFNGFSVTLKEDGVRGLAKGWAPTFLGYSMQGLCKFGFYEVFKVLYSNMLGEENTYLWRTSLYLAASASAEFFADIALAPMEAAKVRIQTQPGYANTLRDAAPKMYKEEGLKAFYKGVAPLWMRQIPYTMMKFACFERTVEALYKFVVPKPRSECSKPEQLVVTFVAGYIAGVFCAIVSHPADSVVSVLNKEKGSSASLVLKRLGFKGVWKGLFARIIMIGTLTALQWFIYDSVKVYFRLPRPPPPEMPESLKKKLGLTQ
ATP synthase peripheral stalk subunit OSCP, mitochondrial, sequence (P48047 whole entry): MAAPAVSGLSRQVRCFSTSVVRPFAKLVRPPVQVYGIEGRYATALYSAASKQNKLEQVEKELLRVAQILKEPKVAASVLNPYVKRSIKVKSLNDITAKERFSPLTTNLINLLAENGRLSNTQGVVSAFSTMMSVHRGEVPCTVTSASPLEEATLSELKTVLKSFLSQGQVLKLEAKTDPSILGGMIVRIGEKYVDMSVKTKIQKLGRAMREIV
3-hydroxyacyl-CoA dehydrogenase type-2, sequence (Q99714 whole entry): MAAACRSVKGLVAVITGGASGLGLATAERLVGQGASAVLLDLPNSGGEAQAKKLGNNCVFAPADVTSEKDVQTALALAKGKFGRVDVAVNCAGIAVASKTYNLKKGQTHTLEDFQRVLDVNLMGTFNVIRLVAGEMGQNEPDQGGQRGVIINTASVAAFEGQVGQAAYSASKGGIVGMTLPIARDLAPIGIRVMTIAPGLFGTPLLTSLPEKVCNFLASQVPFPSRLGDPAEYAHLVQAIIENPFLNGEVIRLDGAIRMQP
Thioredoxin-related transmembrane protein 1, sequence (Q9H3N1 whole entry): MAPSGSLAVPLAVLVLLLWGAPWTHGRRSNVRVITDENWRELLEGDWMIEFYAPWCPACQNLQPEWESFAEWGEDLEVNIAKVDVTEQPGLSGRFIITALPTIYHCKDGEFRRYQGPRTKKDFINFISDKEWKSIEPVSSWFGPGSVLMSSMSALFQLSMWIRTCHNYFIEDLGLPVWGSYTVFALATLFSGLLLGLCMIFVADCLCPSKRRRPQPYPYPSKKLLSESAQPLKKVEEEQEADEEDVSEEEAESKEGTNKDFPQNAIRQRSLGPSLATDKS
NADH-ubiquinone oxidoreductase 75 kDa subunit, mitochondrial, sequence (P28331 whole entry): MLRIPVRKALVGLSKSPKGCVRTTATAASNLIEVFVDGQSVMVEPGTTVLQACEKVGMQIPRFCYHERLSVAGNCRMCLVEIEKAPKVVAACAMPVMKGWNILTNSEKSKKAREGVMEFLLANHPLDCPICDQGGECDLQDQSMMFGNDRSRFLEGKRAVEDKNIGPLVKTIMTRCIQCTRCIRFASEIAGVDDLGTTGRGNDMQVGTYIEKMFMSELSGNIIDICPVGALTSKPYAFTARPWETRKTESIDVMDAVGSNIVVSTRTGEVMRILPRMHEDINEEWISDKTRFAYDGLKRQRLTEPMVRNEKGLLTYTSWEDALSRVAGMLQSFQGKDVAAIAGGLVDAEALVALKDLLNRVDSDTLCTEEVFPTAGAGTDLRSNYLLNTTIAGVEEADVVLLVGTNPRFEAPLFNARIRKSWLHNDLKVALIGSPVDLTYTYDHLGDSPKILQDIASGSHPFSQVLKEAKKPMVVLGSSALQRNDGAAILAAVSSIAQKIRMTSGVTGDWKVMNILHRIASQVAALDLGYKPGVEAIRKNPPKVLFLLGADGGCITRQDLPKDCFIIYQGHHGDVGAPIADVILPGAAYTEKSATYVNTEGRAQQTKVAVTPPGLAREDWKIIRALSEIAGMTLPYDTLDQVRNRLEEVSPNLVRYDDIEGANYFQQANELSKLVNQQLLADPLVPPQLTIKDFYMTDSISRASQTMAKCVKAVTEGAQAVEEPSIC
AP-1 complex subunit beta-1, sequence (Q10567 whole entry, one chain of several): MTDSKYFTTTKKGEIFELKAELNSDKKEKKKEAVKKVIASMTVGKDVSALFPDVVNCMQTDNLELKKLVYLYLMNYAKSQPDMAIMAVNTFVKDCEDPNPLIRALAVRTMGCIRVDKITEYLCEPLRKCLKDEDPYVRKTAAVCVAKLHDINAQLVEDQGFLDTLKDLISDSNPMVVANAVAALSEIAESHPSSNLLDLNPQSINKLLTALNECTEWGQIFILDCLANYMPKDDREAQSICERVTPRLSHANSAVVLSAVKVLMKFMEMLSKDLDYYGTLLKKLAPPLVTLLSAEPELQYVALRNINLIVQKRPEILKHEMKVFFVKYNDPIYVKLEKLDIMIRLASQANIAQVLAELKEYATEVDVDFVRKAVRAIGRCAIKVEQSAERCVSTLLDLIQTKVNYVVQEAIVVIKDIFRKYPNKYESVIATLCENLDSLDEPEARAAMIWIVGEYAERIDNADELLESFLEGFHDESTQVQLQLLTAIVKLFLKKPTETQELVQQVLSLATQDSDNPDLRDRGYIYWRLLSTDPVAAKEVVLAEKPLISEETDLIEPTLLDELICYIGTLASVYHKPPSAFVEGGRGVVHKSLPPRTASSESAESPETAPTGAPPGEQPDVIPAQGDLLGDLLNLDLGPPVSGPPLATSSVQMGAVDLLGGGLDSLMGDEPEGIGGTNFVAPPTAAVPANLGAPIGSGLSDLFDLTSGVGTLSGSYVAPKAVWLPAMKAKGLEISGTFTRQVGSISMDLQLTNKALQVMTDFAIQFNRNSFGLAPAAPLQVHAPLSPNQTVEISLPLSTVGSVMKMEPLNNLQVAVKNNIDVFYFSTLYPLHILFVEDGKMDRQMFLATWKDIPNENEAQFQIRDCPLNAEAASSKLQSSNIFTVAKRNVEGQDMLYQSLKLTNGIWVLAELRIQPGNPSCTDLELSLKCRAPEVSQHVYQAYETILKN
TIM double twin CX3C motif protein, sequence (Q96C01 whole entry): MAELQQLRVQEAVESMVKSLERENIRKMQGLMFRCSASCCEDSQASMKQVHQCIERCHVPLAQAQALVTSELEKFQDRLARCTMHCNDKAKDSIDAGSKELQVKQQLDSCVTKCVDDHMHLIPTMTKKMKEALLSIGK
Pyruvate dehydrogenase E1 component subunit beta, mitochondrial, sequence (P11177 whole entry): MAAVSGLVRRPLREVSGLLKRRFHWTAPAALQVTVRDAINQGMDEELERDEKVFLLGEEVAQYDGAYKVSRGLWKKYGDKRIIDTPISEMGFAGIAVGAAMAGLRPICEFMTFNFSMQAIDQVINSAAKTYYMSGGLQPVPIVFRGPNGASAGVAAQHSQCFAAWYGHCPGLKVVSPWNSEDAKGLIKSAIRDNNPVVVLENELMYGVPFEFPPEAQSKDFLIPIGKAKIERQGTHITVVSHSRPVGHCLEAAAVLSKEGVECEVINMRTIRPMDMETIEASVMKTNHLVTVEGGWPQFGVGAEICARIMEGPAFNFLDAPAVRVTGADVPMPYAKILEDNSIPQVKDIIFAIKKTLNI
Propionyl-CoA carboxylase beta chain, mitochondrial, sequence (P05166 whole entry): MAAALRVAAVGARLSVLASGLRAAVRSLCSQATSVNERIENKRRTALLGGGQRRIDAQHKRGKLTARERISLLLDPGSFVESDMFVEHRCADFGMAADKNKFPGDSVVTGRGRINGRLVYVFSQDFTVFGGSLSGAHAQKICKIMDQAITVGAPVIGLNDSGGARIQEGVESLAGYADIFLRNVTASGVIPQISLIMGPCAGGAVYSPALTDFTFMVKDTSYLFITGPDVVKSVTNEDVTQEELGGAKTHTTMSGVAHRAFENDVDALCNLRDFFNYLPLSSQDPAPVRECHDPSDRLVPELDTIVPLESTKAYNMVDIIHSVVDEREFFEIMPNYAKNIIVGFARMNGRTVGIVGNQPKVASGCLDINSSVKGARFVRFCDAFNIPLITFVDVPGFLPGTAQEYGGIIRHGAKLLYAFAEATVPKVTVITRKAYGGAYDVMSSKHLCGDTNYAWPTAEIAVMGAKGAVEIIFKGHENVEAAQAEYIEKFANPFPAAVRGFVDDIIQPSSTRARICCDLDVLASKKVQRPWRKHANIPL
ATP synthase F(1) complex subunit epsilon, mitochondrial, sequence (P56381 whole entry, one chain of several): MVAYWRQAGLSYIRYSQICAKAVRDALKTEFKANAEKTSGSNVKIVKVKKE

Substance: Dolichyl-diphosphooligosaccharide--protein glycosyltransferase subunit 1, P04843
- listed as a hit [1]: yes
- listed as a hit [2]: yes

Substance: Stress-70 protein, mitochondrial, P38646
- listed as a hit [3]: yes
- listed as a hit [4]: yes
- listed as a hit [5]: yes
- listed as a hit [6]: yes
- listed as a hit [7]: yes
- listed as a hit [8]: yes
- listed as a hit [9]: yes
- listed as a hit [10]: yes

Substance: Glucosidase 2 subunit beta, P14314
- listed as a hit [11]: yes
- listed as a hit [12]: yes
- listed as a hit [13]: yes

Substance: AP-1 complex subunit beta-1, Q10567
- listed as a hit [14]: yes

Substance: 14-3-3 protein theta, P27348
- listed as a hit (14-3-3 protein epsilon): yes
- listed as a hit (14-3-3 protein gamma): yes

Substance: 14-3-3 protein zeta/delta, P63101
- listed as a hit (14-3-3 protein eta): yes
- listed as a hit (14-3-3 protein theta): yes

Substance: ATP synthase F(0) complex subunit g, mitochondrial, O75964
- listed as a hit [15]: yes
- listed as a hit [16]: yes
- listed as a hit [17]: yes

Substance: NADPH:adrenodoxin oxidoreductase, mitochondrial, P22570
- listed as a hit [18]: yes
- listed as a hit [5]: yes

Substance: ATP synthase F(1) complex subunit alpha, mitochondrial, P25705
- listed as a hit [19]: yes
- listed as a hit [20]: yes
- listed as a hit (Frataxin, mitochondrial): yes
- listed as a hit [21]: yes

Substance: Citrate synthase, mitochondrial, O75390
- listed as a hit [22]: yes
- listed as a hit [23]: yes

Substance: Aspartate aminotransferase, mitochondrial, P00505
- listed as a hit [24]: yes
- listed as a hit [25]: yes

Substance: Cytochrome b-c1 complex subunit 8, O14949
- listed as a hit [26]: yes
- listed as a hit [27]: yes

Substance: ADP/ATP translocase 2, P05141
- listed as a hit [28]: yes
- listed as a hit [29]: yes

Substance: Cytochrome c, P99999
- listed as a hit [30]: yes

Substance: Cytochrome b-c1 complex subunit 2, mitochondrial, P22695
- listed as a hit [31]: yes

Substance: Cytochrome c1, heme protein, mitochondrial, P08574
- listed as a hit [32]: yes

Substance: Electron transfer flavoprotein subunit alpha, mitochondrial, P13804
- listed as a hit [33]: yes

Substance: Propionyl-CoA carboxylase alpha chain, mitochondrial, P05165
- listed as a hit [34]: yes

Substance: AP-2 complex subunit alpha-1, O95782
- listed as a hit [35]: yes
- listed as a hit [36]: yes

Substance: Biogenesis of lysosome-related organelles complex 1 subunit 1, P78537
- listed as a hit [37]: yes

Substance: Pyruvate dehydrogenase E1 component subunit alpha, somatic form, mitochondrial, P08559
- listed as a hit [38]: yes

Substance: Ras-related protein Rab-11A, P62491
- listed as a hit [39]: yes

Substance: Ras-related protein Rab-1A, P62820
- listed as a hit [40]: yes

Substance: Cytochrome c oxidase assembly factor 7, Q96BR5
- listed as a hit [41]: yes
- listed as a hit [42]: yes
- listed as a hit [43]: yes
- listed as a hit [44]: yes
- listed as a hit [45]: yes
- listed as a hit [46]: yes

Substance: ER membrane protein complex subunit 1, Q8N766
- listed as a hit [47]: yes
- listed as a hit [48]: yes

Substance: Calnexin, P27824
- listed as a hit [49]: yes
- listed as a hit [50]: yes
- listed as a hit [48]: yes
- listed as a hit [51]: yes

Substance: Heterogeneous nuclear ribonucleoproteins C1/C2, P07910
- listed as a hit [52]: yes

Substance: Mitochondrial import inner membrane translocase subunit Tim10, P62072
- listed as a hit [53]: yes

Substance: Flotillin-1, O75955
- listed as a hit (Syntaxin-8): yes

Substance: Malate dehydrogenase, mitochondrial, P40926
- listed as a hit [54]: yes
- listed as a hit [3]: yes
- listed as a hit [55]: yes
- listed as a hit [56]: yes
- listed as a hit [4]: yes
- listed as a hit [22]: yes
- listed as a hit [57]: yes
- listed as a hit [58]: yes
- listed as a hit [59]: yes
- listed as a hit [60]: yes
- listed as a hit [61]: yes
- listed as a hit [62]: yes
- listed as a hit [63]: yes
- listed as a hit [64]: yes
- listed as a hit [65]: yes
- listed as a hit [8]: yes
- listed as a hit [66]: yes
- listed as a hit [67]: yes
- listed as a hit [68]: yes
- listed as a hit [69]: yes
- listed as a hit [70]: yes
- listed as a hit [71]: yes
- listed as a hit (Zeta-crystallin): yes

Reference: article PMC11024108
